# Tests used:
# Test in all cases: DAPPL (digital affinity profiling via proximity ligation, sequencing); 10 mM Tris-HCl pH 7.5, 50 mM NaCl, 1 mM DTT, 4% glycerol, room temperature, 30 min; GST-TFs on glutathione beads, 16-mer random dsDNA library, 0.1% formaldehyde crosslink after washing; high values mean tight binding
# [1] = molecular target: T1, FLI1 (Homo sapiens, UniProt Q01543 1-452); conditions: protein: recombinant; tags: N-terminal GST; dsDNA, one strand shown
# T1 sequence: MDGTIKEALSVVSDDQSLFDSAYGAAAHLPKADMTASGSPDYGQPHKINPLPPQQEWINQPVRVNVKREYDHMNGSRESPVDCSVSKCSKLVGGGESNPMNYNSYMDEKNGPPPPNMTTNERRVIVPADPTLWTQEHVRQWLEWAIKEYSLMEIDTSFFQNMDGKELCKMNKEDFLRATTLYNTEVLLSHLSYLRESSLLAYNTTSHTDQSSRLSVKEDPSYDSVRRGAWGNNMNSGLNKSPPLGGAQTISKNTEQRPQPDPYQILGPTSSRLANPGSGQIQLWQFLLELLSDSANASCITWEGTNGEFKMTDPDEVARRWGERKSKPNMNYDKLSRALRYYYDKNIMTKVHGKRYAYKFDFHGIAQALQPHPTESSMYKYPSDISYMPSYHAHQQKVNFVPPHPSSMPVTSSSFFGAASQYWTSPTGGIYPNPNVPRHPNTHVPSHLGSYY
# How it was run: (§1)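 In yeast, human transcription factors were expressed with a GST fusion, then pulled down on glutathione beads and given DNA barcodes. Pooled with a tag-only sample, they were exposed to 200 nmole of a 16-mer random double-stranded DNA library (Tris/NaCl/DTT/glycerol buffer, room temperature, 30 min), washed, crosslinked with 0.1% formaldehyde, proximity-ligated using BsaI/T4 ligase for 1 h at 37 °C, PCR-amplified and read on an Illumina NextSeq500. Each hexamer's frequency of reads for a factor, divided by the matching frequency for the tag-only sample, gives the binding signal.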
# [2] = molecular target: T2, ELK1 (Homo sapiens, UniProt P19419 1-428); conditions: protein: recombinant; tags: N-terminal GST; dsDNA, one strand shown
# T2 sequence: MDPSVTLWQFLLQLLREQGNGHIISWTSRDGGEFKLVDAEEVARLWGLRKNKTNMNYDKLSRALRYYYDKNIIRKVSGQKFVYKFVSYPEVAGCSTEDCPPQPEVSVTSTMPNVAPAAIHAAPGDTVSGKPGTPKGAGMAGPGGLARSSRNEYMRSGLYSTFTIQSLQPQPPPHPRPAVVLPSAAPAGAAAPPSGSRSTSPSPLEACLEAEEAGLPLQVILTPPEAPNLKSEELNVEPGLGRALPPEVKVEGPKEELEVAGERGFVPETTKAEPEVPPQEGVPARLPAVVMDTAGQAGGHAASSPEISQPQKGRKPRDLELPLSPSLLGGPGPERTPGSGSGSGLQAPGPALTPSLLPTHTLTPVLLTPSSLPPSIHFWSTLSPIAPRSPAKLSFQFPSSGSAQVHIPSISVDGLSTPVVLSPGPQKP
# How it was run: as §1
# [3] = molecular target: T3, GABPA (Homo sapiens, UniProt Q06546 1-454); conditions: protein: recombinant; tags: N-terminal GST; dsDNA, one strand shown
# T3 sequence: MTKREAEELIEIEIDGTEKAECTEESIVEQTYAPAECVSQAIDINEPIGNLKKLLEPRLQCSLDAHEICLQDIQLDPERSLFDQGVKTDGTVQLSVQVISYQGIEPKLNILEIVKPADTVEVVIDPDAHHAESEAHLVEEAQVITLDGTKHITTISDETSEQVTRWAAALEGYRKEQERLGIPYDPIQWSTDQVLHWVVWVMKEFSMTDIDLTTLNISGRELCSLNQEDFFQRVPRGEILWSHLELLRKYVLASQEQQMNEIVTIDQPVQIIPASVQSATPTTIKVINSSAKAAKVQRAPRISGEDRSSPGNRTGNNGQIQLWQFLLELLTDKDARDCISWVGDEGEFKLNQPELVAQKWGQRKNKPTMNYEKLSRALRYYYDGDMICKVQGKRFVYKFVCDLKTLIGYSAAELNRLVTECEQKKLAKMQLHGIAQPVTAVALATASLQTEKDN
# How it was run: as §1
# [4] = molecular target: T4, ERG (Homo sapiens, UniProt P11308 1-479); conditions: protein: recombinant; tags: N-terminal GST; dsDNA, one strand shown
# T4 sequence: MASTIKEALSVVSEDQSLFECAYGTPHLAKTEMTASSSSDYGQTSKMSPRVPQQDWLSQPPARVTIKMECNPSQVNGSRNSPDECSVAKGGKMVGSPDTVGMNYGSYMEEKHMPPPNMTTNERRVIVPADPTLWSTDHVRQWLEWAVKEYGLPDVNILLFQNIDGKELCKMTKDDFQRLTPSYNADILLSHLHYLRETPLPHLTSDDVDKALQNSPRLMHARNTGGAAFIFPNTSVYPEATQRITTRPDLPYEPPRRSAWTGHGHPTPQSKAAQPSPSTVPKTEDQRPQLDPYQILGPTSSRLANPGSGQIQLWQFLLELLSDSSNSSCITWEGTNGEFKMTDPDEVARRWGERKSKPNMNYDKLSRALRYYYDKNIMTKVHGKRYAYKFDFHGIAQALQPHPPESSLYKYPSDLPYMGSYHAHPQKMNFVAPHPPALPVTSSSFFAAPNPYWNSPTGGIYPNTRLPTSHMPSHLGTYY
# How it was run: as §1
# [5] = molecular target: ELF1 (Homo sapiens, UniProt P32519 1-619); conditions: protein: recombinant; tags: N-terminal GST; dsDNA, one strand shown
# Chain of ELF1 (P32519 whole entry): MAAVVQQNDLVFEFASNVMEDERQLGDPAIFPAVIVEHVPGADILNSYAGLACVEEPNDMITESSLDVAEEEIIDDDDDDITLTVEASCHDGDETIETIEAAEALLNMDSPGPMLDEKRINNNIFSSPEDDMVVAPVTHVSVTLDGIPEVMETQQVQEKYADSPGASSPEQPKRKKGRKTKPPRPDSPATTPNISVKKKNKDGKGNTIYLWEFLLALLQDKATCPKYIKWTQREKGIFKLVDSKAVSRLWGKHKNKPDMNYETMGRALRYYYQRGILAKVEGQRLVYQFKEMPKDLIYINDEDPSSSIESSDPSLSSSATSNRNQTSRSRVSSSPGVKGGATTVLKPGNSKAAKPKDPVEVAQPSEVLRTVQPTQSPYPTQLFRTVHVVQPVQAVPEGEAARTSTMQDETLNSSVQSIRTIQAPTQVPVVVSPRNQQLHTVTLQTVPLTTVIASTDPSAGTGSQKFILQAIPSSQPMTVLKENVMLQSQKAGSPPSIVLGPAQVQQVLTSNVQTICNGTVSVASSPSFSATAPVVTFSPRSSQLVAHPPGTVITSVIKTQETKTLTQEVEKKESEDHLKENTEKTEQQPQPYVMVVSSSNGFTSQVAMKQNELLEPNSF
# How it was run: as §1
# [6] = molecular target: T5, EHF (Homo sapiens, UniProt Q9NZC4 1-300); conditions: protein: recombinant; tags: N-terminal GST; dsDNA, one strand shown
# T5 sequence: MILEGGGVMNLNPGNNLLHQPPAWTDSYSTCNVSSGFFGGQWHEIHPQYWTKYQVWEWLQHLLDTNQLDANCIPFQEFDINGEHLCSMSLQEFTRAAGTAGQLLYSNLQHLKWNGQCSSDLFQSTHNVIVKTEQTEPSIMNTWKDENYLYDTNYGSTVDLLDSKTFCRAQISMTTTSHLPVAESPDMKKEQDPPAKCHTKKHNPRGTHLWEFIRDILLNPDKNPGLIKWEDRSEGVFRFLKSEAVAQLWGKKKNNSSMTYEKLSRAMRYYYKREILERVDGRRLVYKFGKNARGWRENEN
# How it was run: as §1
# [7] = molecular target: SPI1 (Homo sapiens, UniProt P17947 1-270); conditions: protein: recombinant; tags: N-terminal GST; dsDNA, one strand shown
# How it was run: as §1
# [8] = molecular target: SPIB (Homo sapiens, UniProt Q01892 1-262); conditions: protein: recombinant; tags: N-terminal GST; dsDNA, one strand shown
# Chain of SPIB (Q01892 whole entry): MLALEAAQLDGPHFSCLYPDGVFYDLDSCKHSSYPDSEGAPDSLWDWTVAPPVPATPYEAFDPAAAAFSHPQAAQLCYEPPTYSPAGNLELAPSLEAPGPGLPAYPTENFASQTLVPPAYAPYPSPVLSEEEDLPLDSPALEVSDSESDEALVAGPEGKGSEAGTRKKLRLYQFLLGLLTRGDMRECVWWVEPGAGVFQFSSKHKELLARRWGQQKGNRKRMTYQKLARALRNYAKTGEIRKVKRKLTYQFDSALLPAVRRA
# How it was run: as §1
# [9] = molecular target: T6, ELK3 (Homo sapiens, UniProt P41970 1-407); conditions: protein: recombinant; tags: N-terminal GST; dsDNA, one strand shown
# T6 sequence: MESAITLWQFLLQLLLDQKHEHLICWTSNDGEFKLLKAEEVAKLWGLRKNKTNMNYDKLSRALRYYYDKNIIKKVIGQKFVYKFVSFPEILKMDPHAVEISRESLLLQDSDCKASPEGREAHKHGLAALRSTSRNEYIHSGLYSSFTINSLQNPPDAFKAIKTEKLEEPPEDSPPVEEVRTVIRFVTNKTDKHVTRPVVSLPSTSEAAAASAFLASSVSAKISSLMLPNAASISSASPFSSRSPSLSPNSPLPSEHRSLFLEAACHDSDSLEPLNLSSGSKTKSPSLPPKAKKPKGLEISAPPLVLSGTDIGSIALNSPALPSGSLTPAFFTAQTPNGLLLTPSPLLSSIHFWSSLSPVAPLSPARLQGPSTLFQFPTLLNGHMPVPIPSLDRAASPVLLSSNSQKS
# How it was run: as §1
# [10] = molecular target: T7, FEV (Homo sapiens, UniProt Q99581 1-238); conditions: protein: recombinant; tags: N-terminal GST; dsDNA, one strand shown
# T7 sequence: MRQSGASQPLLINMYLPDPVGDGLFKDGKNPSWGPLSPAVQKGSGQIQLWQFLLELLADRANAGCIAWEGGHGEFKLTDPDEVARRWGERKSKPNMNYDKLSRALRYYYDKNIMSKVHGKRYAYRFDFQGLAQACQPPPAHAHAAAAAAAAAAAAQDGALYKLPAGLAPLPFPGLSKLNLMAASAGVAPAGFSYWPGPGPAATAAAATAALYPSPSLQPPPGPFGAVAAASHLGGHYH
# How it was run: as §1
# [11] = molecular target: ETV5 (Homo sapiens, UniProt P41161 1-510); conditions: protein: recombinant; tags: N-terminal GST; dsDNA, one strand shown
# Chain of ETV5 (P41161 whole entry): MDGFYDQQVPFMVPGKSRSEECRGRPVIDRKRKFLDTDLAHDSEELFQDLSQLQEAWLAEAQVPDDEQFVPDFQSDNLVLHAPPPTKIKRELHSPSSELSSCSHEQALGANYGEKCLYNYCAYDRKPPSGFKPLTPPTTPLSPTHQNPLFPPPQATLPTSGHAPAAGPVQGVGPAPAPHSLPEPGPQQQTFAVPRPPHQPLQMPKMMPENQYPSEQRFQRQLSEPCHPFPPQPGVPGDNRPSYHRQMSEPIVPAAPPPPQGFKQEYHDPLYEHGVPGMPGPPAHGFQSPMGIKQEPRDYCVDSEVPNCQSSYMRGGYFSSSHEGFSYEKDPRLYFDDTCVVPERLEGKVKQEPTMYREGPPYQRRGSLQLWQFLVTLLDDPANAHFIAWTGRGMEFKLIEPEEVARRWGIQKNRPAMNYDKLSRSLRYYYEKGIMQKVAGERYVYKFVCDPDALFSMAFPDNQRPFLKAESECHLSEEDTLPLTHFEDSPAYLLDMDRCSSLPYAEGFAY
# How it was run: as §1
# [12] = molecular target: HSF1 (Homo sapiens, UniProt Q00613 1-529); conditions: protein: recombinant; tags: N-terminal GST; chain copies: 3; dsDNA, one strand shown
# Chain of HSF1 (Q00613 whole entry): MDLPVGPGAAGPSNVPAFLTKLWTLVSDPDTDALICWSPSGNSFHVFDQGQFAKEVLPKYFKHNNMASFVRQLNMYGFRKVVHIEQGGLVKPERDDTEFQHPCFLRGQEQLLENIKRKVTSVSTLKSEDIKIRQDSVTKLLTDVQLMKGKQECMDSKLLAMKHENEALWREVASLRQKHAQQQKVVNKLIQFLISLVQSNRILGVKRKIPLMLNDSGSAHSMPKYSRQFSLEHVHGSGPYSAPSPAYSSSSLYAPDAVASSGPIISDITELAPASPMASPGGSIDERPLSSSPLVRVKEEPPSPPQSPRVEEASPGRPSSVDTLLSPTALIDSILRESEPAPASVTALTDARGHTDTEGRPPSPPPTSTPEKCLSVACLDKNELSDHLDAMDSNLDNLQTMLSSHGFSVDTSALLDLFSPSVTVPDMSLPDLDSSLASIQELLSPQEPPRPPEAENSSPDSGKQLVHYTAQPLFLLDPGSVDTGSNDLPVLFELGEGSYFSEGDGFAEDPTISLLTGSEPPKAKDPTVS
# How it was run: as §1
# [13] = molecular target: T8, SPIC (Homo sapiens, UniProt Q8N5J4 1-248); conditions: protein: recombinant; tags: N-terminal GST; dsDNA, one strand shown
# T8 sequence: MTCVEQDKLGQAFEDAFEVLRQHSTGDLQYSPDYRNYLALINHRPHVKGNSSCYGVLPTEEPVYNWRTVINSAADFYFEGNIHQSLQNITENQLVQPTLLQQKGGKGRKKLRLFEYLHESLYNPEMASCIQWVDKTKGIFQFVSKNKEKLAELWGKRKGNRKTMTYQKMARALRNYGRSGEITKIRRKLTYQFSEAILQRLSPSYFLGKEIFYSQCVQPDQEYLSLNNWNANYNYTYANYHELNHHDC
# How it was run: as §1
# [14] = molecular target: ELF4 (Homo sapiens, UniProt Q99607 1-663); conditions: protein: recombinant; tags: N-terminal GST; dsDNA, one strand shown
# Chain of ELF4 (Q99607 whole entry): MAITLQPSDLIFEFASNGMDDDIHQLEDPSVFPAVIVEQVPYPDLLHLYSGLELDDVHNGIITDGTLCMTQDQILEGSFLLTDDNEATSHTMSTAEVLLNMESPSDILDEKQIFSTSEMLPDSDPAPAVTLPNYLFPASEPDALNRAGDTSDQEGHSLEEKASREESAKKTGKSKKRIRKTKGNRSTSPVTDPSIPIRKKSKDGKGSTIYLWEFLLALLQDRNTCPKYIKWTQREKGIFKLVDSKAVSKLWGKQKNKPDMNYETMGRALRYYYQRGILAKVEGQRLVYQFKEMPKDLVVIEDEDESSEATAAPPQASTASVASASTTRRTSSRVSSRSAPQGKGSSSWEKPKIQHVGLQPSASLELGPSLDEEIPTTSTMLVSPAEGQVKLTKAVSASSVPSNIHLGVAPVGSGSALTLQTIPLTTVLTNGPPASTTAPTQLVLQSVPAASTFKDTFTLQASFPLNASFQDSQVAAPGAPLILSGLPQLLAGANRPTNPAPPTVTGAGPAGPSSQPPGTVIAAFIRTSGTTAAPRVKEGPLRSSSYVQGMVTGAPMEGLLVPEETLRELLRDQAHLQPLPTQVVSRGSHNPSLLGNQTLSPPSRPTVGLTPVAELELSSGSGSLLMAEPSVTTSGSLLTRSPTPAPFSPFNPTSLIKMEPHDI
# How it was run: as §1
# [15] = molecular target: T9, ELK4 (Homo sapiens, UniProt P28324-2 1-405); conditions: protein: recombinant; tags: N-terminal GST; dsDNA, one strand shown
# T9 sequence: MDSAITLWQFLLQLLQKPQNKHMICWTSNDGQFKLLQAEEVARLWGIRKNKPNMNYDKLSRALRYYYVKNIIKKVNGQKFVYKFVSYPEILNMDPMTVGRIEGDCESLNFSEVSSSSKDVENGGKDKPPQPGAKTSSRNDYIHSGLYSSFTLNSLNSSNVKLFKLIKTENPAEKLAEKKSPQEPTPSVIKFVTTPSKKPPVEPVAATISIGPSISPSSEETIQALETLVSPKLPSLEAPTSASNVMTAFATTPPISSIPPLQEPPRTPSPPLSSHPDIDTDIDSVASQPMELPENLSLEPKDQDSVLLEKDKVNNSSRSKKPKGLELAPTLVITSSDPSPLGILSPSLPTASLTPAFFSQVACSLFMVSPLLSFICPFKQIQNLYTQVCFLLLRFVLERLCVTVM
# How it was run: as §1
# [16] = molecular target: T10, ETV2 (Homo sapiens, UniProt O00321 1-342); conditions: protein: recombinant; tags: N-terminal GST; dsDNA, one strand shown
# T10 sequence: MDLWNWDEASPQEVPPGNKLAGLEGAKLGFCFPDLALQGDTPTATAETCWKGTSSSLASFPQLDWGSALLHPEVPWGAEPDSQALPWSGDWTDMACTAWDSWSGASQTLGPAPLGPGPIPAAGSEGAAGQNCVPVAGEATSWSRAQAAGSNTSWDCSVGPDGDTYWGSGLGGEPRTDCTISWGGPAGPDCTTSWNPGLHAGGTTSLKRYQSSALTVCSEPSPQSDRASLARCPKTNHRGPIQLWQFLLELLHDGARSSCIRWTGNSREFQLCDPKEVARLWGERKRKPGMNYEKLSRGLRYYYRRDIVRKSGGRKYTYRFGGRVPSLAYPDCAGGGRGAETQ
# How it was run: as §1
# [17] = molecular target: T11, ELF3 (Homo sapiens, UniProt P78545 1-371); conditions: protein: recombinant; tags: N-terminal GST; dsDNA, one strand shown
# T11 sequence: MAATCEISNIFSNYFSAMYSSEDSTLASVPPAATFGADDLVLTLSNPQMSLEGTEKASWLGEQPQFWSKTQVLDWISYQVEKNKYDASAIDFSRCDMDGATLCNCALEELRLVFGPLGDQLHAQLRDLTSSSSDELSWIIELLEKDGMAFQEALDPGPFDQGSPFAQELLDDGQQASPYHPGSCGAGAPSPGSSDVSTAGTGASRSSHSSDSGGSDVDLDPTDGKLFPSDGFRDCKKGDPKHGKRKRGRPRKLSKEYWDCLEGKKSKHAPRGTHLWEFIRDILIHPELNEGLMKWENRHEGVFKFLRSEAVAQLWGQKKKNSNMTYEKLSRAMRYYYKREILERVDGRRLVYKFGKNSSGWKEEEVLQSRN
# How it was run: as §1
# [18] = molecular target: ETV1 (Homo sapiens, UniProt P50549 1-477); conditions: protein: recombinant; tags: N-terminal GST; dsDNA, one strand shown
# Chain of ETV1 (P50549 whole entry): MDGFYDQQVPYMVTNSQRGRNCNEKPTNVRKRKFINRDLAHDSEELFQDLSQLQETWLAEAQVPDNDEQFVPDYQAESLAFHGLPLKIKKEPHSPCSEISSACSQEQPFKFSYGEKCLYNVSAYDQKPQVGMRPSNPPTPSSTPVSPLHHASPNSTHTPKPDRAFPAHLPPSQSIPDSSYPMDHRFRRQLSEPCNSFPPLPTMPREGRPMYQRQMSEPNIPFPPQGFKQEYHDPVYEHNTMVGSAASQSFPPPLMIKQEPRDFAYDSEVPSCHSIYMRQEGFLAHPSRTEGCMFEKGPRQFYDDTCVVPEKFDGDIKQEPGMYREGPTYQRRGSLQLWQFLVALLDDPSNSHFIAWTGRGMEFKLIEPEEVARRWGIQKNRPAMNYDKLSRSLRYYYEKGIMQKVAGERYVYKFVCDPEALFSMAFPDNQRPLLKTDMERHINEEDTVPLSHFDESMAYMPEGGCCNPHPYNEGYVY
# How it was run: as §1
sequence,measurement,setting,value
TGACAT,binding signal,[1],"1.27 fold enrichment (6-mer frequency, TF over GST control)"
same,binding signal,[2],"1.27 fold enrichment (6-mer frequency, TF over GST control)"
same,binding signal,[3],"1.31 fold enrichment (6-mer frequency, TF over GST control)"
same,binding signal,[4],"1.19 fold enrichment (6-mer frequency, TF over GST control)"
same,binding signal,[5],"1.28 fold enrichment (6-mer frequency, TF over GST control)"
same,binding signal,[6],"1.36 fold enrichment (6-mer frequency, TF over GST control)"
same,binding signal,[7],"1.21 fold enrichment (6-mer frequency, TF over GST control)"
same,binding signal,[8],"1.19 fold enrichment (6-mer frequency, TF over GST control)"
same,binding signal,[9],"1.15 fold enrichment (6-mer frequency, TF over GST control)"
same,binding signal,[10],"1.23 fold enrichment (6-mer frequency, TF over GST control)"
same,binding signal,[11],"1.26 fold enrichment (6-mer frequency, TF over GST control)"
same,binding signal,[12],"1.01 fold enrichment (6-mer frequency, TF over GST control)"
same,binding signal,[13],"1.07 fold enrichment (6-mer frequency, TF over GST control)"
same,binding signal,[14],"1.24 fold enrichment (6-mer frequency, TF over GST control)"
same,binding signal,[15],"1.3 fold enrichment (6-mer frequency, TF over GST control)"
same,binding signal,[16],"1.18 fold enrichment (6-mer frequency, TF over GST control)"
same,binding signal,[17],"1.25 fold enrichment (6-mer frequency, TF over GST control)"
same,binding signal,[18],"1.23 fold enrichment (6-mer frequency, TF over GST control)"
